Screening results (PubChem)
DT40 TDP1 CPT – qHTS for Inhibitors of human tyrosyl-DNA phosphodiesterase 1 (TDP1): qHTS in cells in presence of CPT; chicken DT40 Tdp1-/-;hTDP1 cells + 20 nM CPT, ATP luminescence, 48 h; Potency, µM (titrated, usually from 46.2 µM), without a hit: top-dose activity change, negative = growth inhibition, actives largely listed as inhibitors; 12% of 420,000 active; AID 686979, 2013; also: potency is read from the fitted curve at half-maximal effect; nearly all actives have a fitted effect of over 55% in size
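Chicken DT40 Tdp1-/- cells stably complemented with human TDP1 were seeded at 400 cells/well in medium containing 20 nM camptothecin, exposed to pin-transferred compounds, and grown at 37 °C for at least 48 hr. Viability was read as ATP luminescence.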
IL1B secr inh – qHTS for Inhibitors of Inflammasome Signaling: IL-1-beta AlphaLISA Primary Screen; THP-1 LPS/ATP IL-1B secretion, AlphaLISA, 16 h; stronger effect = lower value; activity change, % at 57.5 µM; 4.7% of 360,000 active; AID 743279, 2014; in the data active = activity change below about -50%; inconclusive = mostly about -30% to -49%
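Secreted IL-1B measured by AlphaLISA bead assay after 16 h compound exposure of THP-1 cells; compounds (final up to 57.5 uM) added 1 h before LPS (250 ng/mL) and ATP (1.25 mM) stimulation; lower signal means less secretion.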
DT40 TDP1 no CPT – qHTS for Inhibitors of human tyrosyl-DNA phosphodiesterase 1 (TDP1): qHTS in cells in absence of CPT. 15% of 420,000 active. DT40 Tdp1-/- hTDP1 cells, no CPT, ATP luminescence, 48 h. Potency, µM (titrated, usually from 46.2 µM), inactives show top-dose activity change, negative = growth inhibition, usual class: inhibitors; also: potency is read from the fitted curve at half-maximal effect; nearly all actives have a fitted effect of over 55% in size
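Compound effects on proliferation are scored in DT40 Tdp1-/-;hTDP1 cells in the absence of CPT. ATP levels (CellTiter-Glo luminescence) are recorded after a ≥48 hr, 37 °C incubation.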
HT1080NT lethal – qHTS for induction of synthetic lethality in tumor cells producing 2HG: qHTS for the HT-1080-NT fibrosarcoma cell line; 1.6% of 360,000 active; HT-1080-NT fibrosarcoma viability, CellTiter-Glo ATP luminescence, 48 h; Potency, µM (doses to about 46.1 µM), inactives show at the highest dose activity, negative = less viability, hits mostly cytotoxic;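 also: NT is the 2HG producing partner of a matched IDH1 knockdown line; potency is read from the fitted curve at half-maximal effect; 0% = DMSO-treated cells and -100% = media-only wells without cells; nearly all actives have a fitted effect of over 55% in size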
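Viability by CellTiter-Glo luminescence after 48 h compound exposure at 37C of HT-1080-NT cells (750/well, RPMI, 5% FBS). % activity scaled between DMSO wells and medium-only wells, then curve-fitted and categorized by curve class.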
HT1080 IDH1KD tx – qHTS for induction of synthetic lethality in tumor cells producing 2HG: qHTS for the HT-1080-IDH1KD cell line; HT-1080 IDH1 knockdown viability, ATP luminescence, 48 h; Potency, µM (series often up to 46.1 µM), for the others: top-dose activity, negative = toxicity, usual class: cytotoxic; 2% of 360,000 active; AID 686971, 2013;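 also: potency is read from the fitted curve at half-maximal effect; 0% = DMSO wells and -100% = cell-free medium wells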
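Knockdown cells (IDH1KD HT-1080) received compounds 2 h after plating at 750 cells/well and were kept 48 h at 37 °C in 5% FBS RPMI. A CellTiter-Glo luminescence read gave % activity for curve fitting.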
* = called active by the depositor; ? = inconclusive; / = no result shown; [ ] = dose if it differs, or a comment. Rows were chosen to be rich in hits. Some 19% of all compounds tested hit in one or more screens of this group. Unless noted, calls follow the shape of the dose curve; as a rule, active = well fitted curve in the direction sought with a large enough effect; inconclusive = small, poorly fitted or top-dose-only effect, or another doubt; inactive = no such curve, though single readings can be large; an effect the other way counts as inactive or inconclusive. Unless noted, % is scaled to controls: 0 for no effect and ±100 for the full control effect.

SMILES	DT40 TDP1 CPT	IL1B secr inh	DT40 TDP1 no CPT	HT1080NT lethal	HT1080 IDH1KD tx
Cc1ccc(-c2nc3c4ccccc4n(CC(=O)N4CCN(c5ccccc5F)CC4)c(=O)n3n2)cc1	-17%	/	-12%	/	/
CCOC(=O)c1c(C)[nH]c(/C(C)=N/O)c1C	-21%	-5	-16%	-6%	-15%
COc1ccccc1N1CCN(/N=C/c2c(C)nn(-c3ccccc3)c2C)CC1	?	-22	?	0%	16%
COc1ccc(C(=O)Nc2cc3cc(Cl)ccc3oc2=O)cc1OC	5.8µM*	/	2.9µM*	/	/
OCCC1CN(Cc2ccc3cc(Cl)ccc3n2)CCN1Cc1ccsc1 (stereo not drawn)	13µM*	-7	?	-12%	?
COC(=O)c1c(SCC(=O)Nc2cccc(C(F)(F)F)c2)[nH]c2ccccc2c1=O	5.8µM*	/	5.8µM*	/	/
COc1ccccc1N1CCN(C(=S)Nc2ccc3nc(N4CCOCC4)cc(C)c3c2)CC1	?	-168*	?	0%	?
CCOC(=O)c1cccc(NC(=O)CCc2c(C)nn(-c3ccc(N4CCOCC4)nn3)c2C)c1	29µM*	/	?	/	/
Cc1ccc(-n2c(SCC(=O)N(C)C3CCS(=O)(=O)C3)nc3ccccc3c2=O)cc1 (stereo not drawn)	-24%	-11	-22%	-4%	-24%
COc1cccc(CNC(C)C(=O)Nc2ccc3c(c2)OCCO3)c1 (stereo not drawn)	0%	-61*	-11%	1%	-1%
CCOC(=O)C1(Cc2cccc(Cl)c2)CCCN(C(=O)c2ccnn2C)C1 (stereo not drawn)	15µM*	5	?	1%	-1%
Cc1cc(C)n(-c2nc3ccccc3nc2N2CCN(c3cccc(C(F)(F)F)c3)CC2)n1	18µM*	/	?	/	/
Cc1ccccc1NS(=O)(=O)c1cccc2nsnc12	0%	11	-5%	14%	18%
CCOC(=O)c1c(NC(=O)CSc2nnnn2C)sc(CC)c1C	?	-26	-28%	-5%	-44%
C=CCN=C(NC#N)SCC(=O)c1cccc(OC)c1	-19%	-57*	-23%	-22%	?
CC(=O)c1c(C)nc2ccc([N+](=O)[O-])cc2c1-c1ccccc1	?	-14	?	-12%	-12%
COc1ccc(CN(CCC#N)CCC2(c3ccccc3)CC(C)N(C)CC2C)cc1OC (stereo not drawn)	3%	-20	-16%	-7%	-16%
Cc1ccc(-c2nnc3ccccc3c2C(=O)Nc2cccc(C(F)(F)F)c2)cc1	-7%	/	-7%	/	/
Cc1ccc(CNCCC2=CCCCC2)cc1	?	-69*	23µM*	-2%[9.24 µM]	?
c1ccc(Cn2c3ccccc3c3nnc(SCCN4CCCCC4)nc32)cc1	23µM*	/	23µM*	9%	5%
COC(=O)[C@]12CCCCC=C1N(Cc1ccc3c(c1)OCO3)C(=O)[C@H](CC(=O)NCc1ccc(C)o1)C2	?	-14	?	-4%	1%
COc1ccc2ccc(OCC(=O)NCC3CCCO3)cc2c1 (stereo not drawn)	?	-5	-12%	10%	10%
CC(CN1C(C)CCCC1C)OC(=O)c1cccc(Br)c1 (stereo not drawn)	3%	15	-20%	0%	-3%
CCc1ccc(C(=O)NC2=NC(c3ccccc3F)CC(=O)N2)cc1 (stereo not drawn)	-8%	/	2%	/	/
C=CC[C@@H](CC(=O)N[C@@H](CO)Cc1ccccc1)C(=O)NC[C@@H](OC(=O)[C@@H](CC=C)CC(=O)OC(C)(C)C)c1ccccc1	21µM*	-10	?	-2%	-6%
SMILES	DT40 TDP1 CPT	IL1B secr inh	DT40 TDP1 no CPT	HT1080NT lethal	HT1080 IDH1KD tx
CCC(C)NC(=O)Cn1cccc1C(=O)c1ccccc1 (stereo not drawn)	-4%	9	-18%	9%	6%
Clc1ccc(N2CCN(c3ccnc(Cl)n3)CC2)cc1	-19%	-18	?	?	-23%
O=S(=O)(NCc1ccccc1)c1ccc(NC(=S)NCc2ccco2)cc1	?	23	12µM*	-7%	-10%
COc1cccc(NC(=O)c2oc3ccccc3c2NC(=O)C2CCCCC2)c1	?	/	16µM*	/	/
CC(NC(=O)COC(=O)/C(=C/c1cccs1)c1cccs1)c1ccccc1 (stereo not drawn)	?	-17	18µM*	-3%	-7%
Cc1cc(C(=O)Nc2cccc(C)c2C)c2ccccc2n1	1%	-10	?	6%	-2%
Cc1ccc(-c2nc(C#N)c(N3CCC(C)CC3)o2)cc1	?	-18	?	10%	3%
CCOc1ncccc1C(=O)N1CCN(C(c2ccccc2)c2ccccc2)CC1	13µM*	-90*	13µM*	-27%	-28%
CCOC(=O)C1CCCN(C(=O)CNC(=O)Cn2ccc3ccccc3c2=O)C1 (stereo not drawn)	-15%	-2	-13%	5%	4%
O=C(NCCCN1CCCCC1)c1ccc(CS(=O)c2ccc(Cl)cc2)o1 (stereo not drawn)	-7%	-2	3%	-7%	-2%
Cc1cc(C)n2c(Nc3ccc4c(c3)OCCO4)c(CC(C)C)nc2n1	21µM*	49	12µM*	10%	12%
COCCCN(C(=S)Nc1cc(Cl)cc(Cl)c1)C(C)c1ccncc1 (stereo not drawn)	?	-68*	?	0%	-13%
COc1ccc(N(C(=O)c2snc(C(N)=O)c2N)C(C(=O)NC2CCCC2)c2cc(OC)ccc2OC)c(OC)c1 (stereo not drawn)	23µM*	-25	29µM*	-27%	-5%
CC1CN(C(=O)C2(C)CC2(Br)Br)CC(C)O1 (stereo not drawn)	-4%	15	-4%	1%	-1%
COc1ccc(CC(NC(C)=O)C(=O)NC2CCN(c3c4c(nc5ncnn35)CCC4)CC2)cc1OC (stereo not drawn)	0%	8	0%	6%	9%
Cc1ccc(-c2csc(NC(=O)c3cc([N+](=O)[O-])ccc3N3CCOCC3)n2)cc1	?	21	?	-9%	4%
O=C(NCc1ccccc1)C(=O)Nc1c2c(nn1-c1ccccc1)CSC2	16µM*	/	18µM*	/	/
